PubChem BioAssay (EPA / NIEHS)
Where “and” joins values, the source holds several entries; their conditions need not be identical. Equal entries are not always repeated. Some compounds were tested as several samples or in several runs, with calls that do not always agree. Calls of active or inactive are those of the source. How the source made its calls: active means hit-call score of the fitted dose curve at least 0.9, where 1 is the maximum; inactive means score below 0.9.

Read-out: Interleukin-8 (IL8), CXCL8 (gene 3576)
Assay: BSK_hDFCGF_IL8: BioMAP Diversity Plus: hDFCGF Assay for Interleukin-8 (IL8) Biomarker Activity (AID 2283058)
Conditions: primary human foreskin fibroblasts; actives raise or lower the signal
Protocol: BSK_hDFCGF is a cell-based, multiplexed-readout assay that uses foreskin fibroblast, a human skin primary cell, with measurements taken at 24 hours after chemical dosing in a 96-well plate.BSK_hDFCGF_IL8 is an assay component measured in the BSK_hDFCGF assay. It measures IL-8 antibody related to regulation of gene expression using ELISA technology.Data from the assay component BSK_hDFCGF_IL8 was analyzed into 1 assay endpoint. This assay endpoint, BSK_hDFCGF_IL8, was analyzed with bidirectional fitting relative to DMSO as the negative control and baseline of activity. Using a type of binding reporter, gain or loss-of-signal activity can be used to understand changes in the signaling as they relate to the gene CXCL8. Furthermore, this assay endpoint can be referred to as a primary readout, because this assay has produced multiple assay endpoints where this one serves a signaling function. To generalize the intended target to other relatable targets, this assay endpoint is annotated to the cytokine intended target family, where the subfamily is interleukins.
The levels of cell surface (or secreted, indicated by the prefix "s") biomarker endpoints were measured by ELISA. Overt cytotoxicity to cells in confluent adherent cultures (all systems other than the BT system) was assessed by measuring total protein levels using sulforhodamine B (SRB) staining in parallel cultures at the time of biomarker measurements, indicated as SRB endpoints. For proliferation assays for adherent cell types, individual cell types are cultured at sub-confluence and relative cell numbers quantified by SRB staining at time points optimized for each system (48 h: 3C and CASM3C systems; 72 h: BT and HDF3CGF systems; 96 h: SAg system). SRB was performed by staining cells with 0.1% SRB after fixation with 10% TCA and reading wells at 560 nm.Viability and proliferation of PBMC (T cells) was quantified by Alamar Blue reduction for the SAg and BT systems. For PBMC viability (referred to as PBMC Cytotoxicity within the assay endpoint names), cells were plated (75,000/well in a 96-well plate) and then chemical samples added for 1 h before addition of activators, SEB and TSST-1 (20 ng/mL final concentration each). Cells were incubated for 90 h. Then, Alamar Blue (20 uL/well) (Invitrogen, Cat DAL1100) was added for 6 h, and the plates were read with a fluorescence microplate reader at 546/580 nm (excitation/emission). For PBMC proliferation, cells were plated and activated as above but incubated for only 16 h prior to addition of Alamar Blue. Plates were read after 6 h.

| Compound | outcome | AC50 |
| --- | --- | --- |
| COc1ccc(C(=O)/C(Br)=C\C(=O)O)cc1 | inactive | 38.9 µM (active) |
| O=C(Cl)c1c(Cl)c(Cl)c(C(=O)Cl)c(Cl)c1Cl | inactive |  |
| CC(c1cc(C(C)(C)C)cc(C(C)(C)C)c1O)c1cc(C(C)(C)C)cc(C(C)(C)C)c1O | inactive |  |
| CC(C)C(=O)OCCc1ccccc1 | inactive |  |
| CCCCCCCCC(CO)CCCCCC (stereo not given) | inactive |  |
| CC/C=C\CCOC(=O)c1ccccc1O | inactive |  |
| O=C(O)C(F)(F)C(F)(F)C(F)(F)C(F)(F)C(=O)O | inactive |  |
| C=CC(=O)NC(C)(C)C | inactive |  |
| C=C(C)C(=O)OCCCCCCCCCCCC | inactive |  |
| Cc1ccc([N+](=O)[O-])cc1N | inactive |  |
| Oc1ccccc1Cc1ccccc1O | inactive |  |
| COc1ccc(C(=O)c2ccccc2)c(O)c1 | inactive |  |
| CCC1(C)C(=O)N(Cl)C(=O)N1Cl (stereo not given) | inactive |  |
| Cc1c(O)cccc1O | inactive |  |
| COC(OC)(C(=O)c1ccccc1)c1ccccc1 | inactive |  |
| CCCCC1C(=O)N(c2ccccc2)N(c2ccccc2)C1=O | inactive |  |
| c1ccc2c(c1)[nH]c1ccccc12 | inactive |  |
| Fc1ccc(Br)cc1 | inactive |  |
| CC1=CC=C(C(C)C)CC1 | inactive |  |
| Oc1c(Cl)cc(Cl)c(Cl)c1Cl | inactive |  |

| Compound | outcome | AC50 |
| --- | --- | --- |
| CC(CCC(=O)O)(c1ccc(O)cc1)c1ccc(O)cc1 | inactive |  |
| C=CC(=O)NCOCCCC | inactive |  |
| C[N+](C)(C)CCCNS(=O)(=O)C(F)(F)C(F)(F)C(F)(F)C(F)(F)C(F)(F)C(F)(F)C(F)(F)C(F)(F)F |  | 49.3 µM (active) and 45.2 µM (active) |
| O=C1CCCCCCCCCCC1 | inactive |  |
| C=CCCCCCCCCC=O | inactive |  |
| CCNc1nc(NC(C)(C)C)nc(OC)n1 | inactive |  |
| O=C1CCCCCCCCCCCN1 | inactive |  |
| Oc1ccc(/C=C/c2cc(O)cc(O)c2)cc1 | inactive |  |
| Clc1cc(Cl)c(Cl)c(Cl)c1Cl | inactive |  |
| CCc1cccc(C)c1N(C(=O)CS(=O)(=O)O)C(C)COC (stereo not given) | inactive |  |
| O=C(Oc1ccccc1)c1ccccc1C(=O)Oc1ccccc1 | inactive |  |
| CCCCCCCO | inactive |  |
| CC(C)CCCCCOC(=O)CS | inactive |  |
| c1ccc2sc(SSN3CCOCC3)nc2c1 | inactive |  |
| CC=C(C)C(C)=O | inactive |  |
| c1ccc(Nc2cccc3ccccc23)cc1 |  | 35.1 µM (active) and 36.6 µM (active) |
| CCCCCCCCCCCC(=O)N(C)CC(=O)O | inactive |  |
| CC(C)[N+](C)(CCOC(=O)C1c2ccccc2Oc2ccccc21)C(C)C | inactive |  |
| CC=C(C)C=CC=C(C)C | inactive |  |
